Hit rate of the full screen: of about 47,000 compounds, about 2,000 (4.3%) were called active. Rule as the data show it: active = inhibition above about 30%; inactive = the rest. What follows is part of a selection rich in actives, with near analogues and random picks from the rest.

In PubChem BioAssay AID1645853 (Buhrlage Lab, Dana-Farber Cancer Institute and Novartis …, 2021) one finds inhibition data, which are given here for 60 molecules.

The target of this experiment is Ubiquitin carboxyl-terminal hydrolase 8 (Homo sapiens) (UniProt P40818). Briefly: blocks human USP8 ubiquitin-rhodamine cleavage (AID 1645853). Conditions: purified USP8, Ub-rhodamine cleavage fluorescence, 30 min; at 20 µM; stronger effect = higher value.
Chain of Ubiquitin carboxyl-terminal hydrolase 8 (Homo sapiens) (P40818 whole entry, looked up): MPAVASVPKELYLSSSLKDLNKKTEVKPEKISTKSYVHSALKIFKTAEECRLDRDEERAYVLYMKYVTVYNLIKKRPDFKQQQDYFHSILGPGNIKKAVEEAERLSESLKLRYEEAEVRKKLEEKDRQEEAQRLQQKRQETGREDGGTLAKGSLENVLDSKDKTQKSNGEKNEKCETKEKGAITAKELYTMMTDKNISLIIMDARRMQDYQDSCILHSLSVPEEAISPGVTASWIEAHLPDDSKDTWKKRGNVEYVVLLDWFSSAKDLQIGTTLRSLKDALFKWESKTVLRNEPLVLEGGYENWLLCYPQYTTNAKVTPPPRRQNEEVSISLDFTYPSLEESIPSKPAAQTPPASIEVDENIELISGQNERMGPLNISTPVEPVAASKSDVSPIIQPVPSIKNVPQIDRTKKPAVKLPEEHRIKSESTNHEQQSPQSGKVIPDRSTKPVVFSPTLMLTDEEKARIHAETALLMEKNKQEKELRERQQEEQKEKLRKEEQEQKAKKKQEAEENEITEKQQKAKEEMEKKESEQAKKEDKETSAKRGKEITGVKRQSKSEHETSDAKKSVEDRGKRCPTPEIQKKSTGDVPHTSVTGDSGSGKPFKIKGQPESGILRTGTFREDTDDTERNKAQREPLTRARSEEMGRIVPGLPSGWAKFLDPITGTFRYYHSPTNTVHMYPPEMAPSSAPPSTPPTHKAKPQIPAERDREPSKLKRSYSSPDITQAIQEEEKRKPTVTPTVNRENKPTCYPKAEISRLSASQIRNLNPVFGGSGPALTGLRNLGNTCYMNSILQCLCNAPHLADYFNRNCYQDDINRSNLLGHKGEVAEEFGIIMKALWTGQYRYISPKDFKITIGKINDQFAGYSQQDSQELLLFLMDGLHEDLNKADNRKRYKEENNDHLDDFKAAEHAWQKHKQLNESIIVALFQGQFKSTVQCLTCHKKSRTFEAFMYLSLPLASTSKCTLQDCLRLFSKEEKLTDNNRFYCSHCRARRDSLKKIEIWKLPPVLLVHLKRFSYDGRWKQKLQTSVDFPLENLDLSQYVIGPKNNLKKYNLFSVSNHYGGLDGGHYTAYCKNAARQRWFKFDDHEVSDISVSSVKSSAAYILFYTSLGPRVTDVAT
For `N#Cc1cccc(S(=O)(=O)N2CCC3(CC2)OC(=O)Nc2ccccc23)c1`, the inhibition (as a rule, the change of the read-out against control, counted positive when it falls) is 10.6% (inactive). Then `O=S(=O)(Nc1cccc(O)c1)c1ccc2oc3ccc(S(=O)(=O)Nc4cccc(O)c4)cc3c2c1`, with 9.24% (inactive); and `CCN(CC)c1nc2ccccc2nc1C(=O)Nc1ccc(N2CCOCC2)cc1`, with -1.27% (inactive). As for `O=C1CC(C(=O)Nc2ccccc2F)N=C(N2CCN(c3ccccc3F)CC2)N1` (stereo not given), the inhibition was 3.41% (inactive). Next, `Nc1cccc(C(=O)CC2(O)C(=O)N(CCc3ccccc3)c3ccccc32)c1` (stereo not given): -96.8% (inactive).

On to `CC(C)(C)NC(=O)CSc1nc2[nH]c(=O)cc(O)c2s1`, for which the inhibition is -9.23% (inactive). Consider `Cc1ccc(-c2cn3ccn(-c4ccc(C)cc4C)c(=O)c3n2)cc1`, for which the inhibition is 43% (active). As for `Cc1c(-c2nn3c(-c4ccco4)nnc3s2)cccc1[N+](=O)[O-]`, the inhibition is 89.2% (active). Next, `Cc1ccc(CCNCc2c(C(=O)O)n(C)c3ccccc23)cc1`: -1.77% (inactive); `O=S(=O)(Nc1ccc(N2CCOCC2)cc1)c1cccc2cccnc12`: -35.6% (inactive).

Take `O=C(CCc1nnc2ccc(N3CCCC3)nn12)NCc1ccc(F)cc1`: the inhibition was 29.2% (inactive).

Regarding `CCOc1ccc(Nc2nc(O)c(CC(=O)Nc3cccc(C)c3)s2)cc1`, the inhibition was 29.3% (inactive). For `COCCNC(=O)c1ccc2nnc3ncn(C(C)C)c3c2c1`, the inhibition was -31.7% (inactive).

As for `CSCCC(NC(=O)C1CCCC1)c1nc2ccccc2[nH]1` (stereo not given), the inhibition is -5.64% (inactive).

Take `Cc1ccc(-c2cc(C(F)F)n3ncc(C(=O)NCC(C)C)c3n2)cc1`: the inhibition is 25.9% (inactive). Then `CN1C(=O)C(C)(C)COc2ccc(NS(=O)(=O)c3ccccc3Cl)cc21`, with 0.668% (inactive); and `CC1(C(=O)NC2CCCC2)Cn2c(cc3ccccc32)C(=O)N1c1ccc(F)cc1` (stereo not given), with 50.7% (active); and `O=C1CN(C(=O)CNc2ccccc2N2CCCC2=O)c2ccccc2N1`, with 4.28% (inactive). Next, `CCCCCn1c(=O)c2sccc2n2c(CCC(=O)NC3CC3)nnc12`: 5.66% (inactive); `O=C(CC1C(=O)OCCN1Cc1ccccc1)Nc1cccc(F)c1` (stereo not given): -10.4% (inactive). Next, `O=C(Nc1ccccc1)N1CCN(c2ncccc2-c2nnc(C3CC3)o2)CC1`: -5.37% (inactive); `C=C1CCC2[C@](C)(CCC[C@]2(C)C(=O)OC)[C@H]1CCc1ccoc1CNCC(=O)O` (stereo not given in full): -5.45% (inactive); `O=C(Cc1c(Cl)cccc1Cl)NCc1cccc(C(F)(F)F)c1`: 49.9% (active).

With `CCOc1cc(S(=O)(=O)Nc2ccc3cn[nH]c3c2)ccc1Cl`, the inhibition was 22.3% (inactive). Then `c1coc(CNc2nc(Nc3cccc4ccccc34)nc3ccccc23)c1`, with 35.8% (active); and `CNc1nc(C2CCCN(C(C)=O)C2)nc2c1CCN(C(=O)c1oc3ccccc3c1C)C2` (stereo not given), with -2.25% (inactive).

For the molecule `Cc1nc(-c2ccccc2)sc1-c1nc(-c2ccccc2)ncc1S(=O)(=O)c1ccccc1`, the inhibition was 63.3% (active). On to `O=C(C1CCC1)N1CCCN(c2ccc([N+](=O)[O-])cn2)CC1`, for which the inhibition is -127% (inactive). Next, `CCC(Cc1ccccc1)NS(=O)(=O)c1ccc2c(c1)NC(=O)CS2` (stereo not given): 3.6% (inactive).

Turning to `O=C(NCc1ccncc1)c1nnn(-c2ccc(F)cc2)c1-c1ccncc1`, the inhibition was 5.41% (inactive). Next, `N#Cc1ccc(NC(=O)COC(=O)c2ccc3ccccc3n2)cc1`: -17.7% (inactive); `CN1CCCN(C(=O)c2cc(-c3ccn(C)n3)n3ccccc23)CC1`: -22.2% (inactive). For the molecule `CC1(C)Cc2c(c(-c3ccco3)nc3sc4c(SCCCc5ccccc5)ncnc4c23)CO1`, the inhibition is 75.7% (active).

As for `COc1ccc(NC(=O)Cc2noc(-c3cccc(OC)c3)n2)cc1`, the inhibition is 50.5% (active). Consider `CCCCc1nc2sc3c(SCC(=O)NCc4ccccc4)ncnc3c2c2c1CCC2`, for which the inhibition was -1.42% (inactive). As for `O=C(Nc1c2c(nn1-c1cccc(Cl)c1)CS(=O)(=O)C2)c1cccs1`, the inhibition is 9.3% (inactive). Next, `Cc1ccc(Nc2nc(O)c(CC(=O)Nc3ccc(C(C)C)cc3)s2)cc1C`: -0.936% (inactive); `Cc1nn(-c2ccccc2)c2c1C(C(=O)c1ccc(Cl)s1)CC(=O)N2` (stereo not given): 10.5% (inactive). With `CCc1ccc(S(=O)(=O)N2CCN=C2N2CCCCC2)cc1`, the inhibition was -0.222% (inactive). On to `O=C(c1ccccc1)N1CCCCCC1C1CCNCC1` (stereo not given), for which the inhibition is -4.33% (inactive). On to `O=C(NCCc1ccccc1)c1cc2c(s1)CS(=O)(=O)C2`, for which the inhibition is 3.17% (inactive).

`Cc1nnc2ccc(-c3ccc(NC(=O)c4ccc(Br)o4)cc3)nn12`: the inhibition was 65.6% (active).

In the case of `O=S1(=O)c2ccccc2O[C@H]2CCN(c3ncccn3)CC[C@@H]2N1Cc1cccnc1`, the inhibition is -15.4% (inactive). Then `Cc1oc(CNC(=O)Cc2ccc(Cl)cc2)nc1C(=O)N1CCC(C)CC1`, with 0.0949% (inactive). Next, `CC(C)(C)n1nc(C2CC2)c(Br)c1NC(=O)c1ccccc1F`: 20.5% (inactive); `Cc1ccc(-c2nnc(CCC(=O)O)o2)cc1`: 3.95% (inactive).

Take `CN1[C@@H](CCC(=O)N2CCc3ccccc32)CNC(=O)[C@@H]2[C@H]1CCN2Cc1ncc[nH]1`: the inhibition is -8.85% (inactive). On to `CC(C)NS(=O)(=O)c1ccc(NC(=O)c2cccnc2)cc1`, for which the inhibition is 4.16% (inactive). Next, `COc1ccc(-c2nc3c(c(=O)c4ccccc4n3C)c(=O)n2Cc2ccco2)cc1`: 89.7% (active); `O=C(CCCn1c(=O)c2ccccc2n(Cc2ccccc2F)c1=O)NC1CCCC1`: 5.2% (inactive); `CS(=O)(=O)N(Cc1ccccc1F)c1ccc(Oc2ccc(N(Cc3ccccc3F)S(C)(=O)=O)cc2)cc1`: 0.186% (inactive).

As for `COc1ccc(NC(=O)c2ccnc(Nc3ccc(OC)cc3)c2)cc1`, the inhibition is 25.4% (inactive).

With `CCOc1ccccc1C(=O)NCC(c1ccco1)N1CCCC1` (stereo not given), the inhibition was 23.5% (inactive).

With `CC(=O)NC(Cc1cccc(C)c1)C(=O)NC1CCN(C(=O)c2cccc(C)c2)CC1` (stereo not given), the inhibition was -1.31% (inactive).

In the case of `CN1CC(c2nc3ccccc3n2Cc2ccccc2)CC1=O` (stereo not given), the inhibition is -1.18% (inactive). Then `O=C(Nc1ccc(-c2nc3cnccc3o2)c(O)c1)c1ccc(-c2ccccc2)cc1`, with -4.15% (inactive); and `O=C(NC1CCN(Cc2ccccc2)CC1)c1cc2cn(C3CC3)cc2s1`, with 31.4% (active); and `CN1C(=O)C(C)(C)COc2ccc(NS(=O)(=O)c3cccc(F)c3)cc21`, with 11.7% (inactive). Take `COc1cccc(CNS(=O)(=O)c2cc(-c3cc(C)no3)ccc2OC)c1`: the inhibition was -16.2% (inactive). Next, `CSc1ncnc2c1sc1nc(-c3ccccc3)c3c(c12)CC(C)(C)OC3`: 2.79% (inactive).
